From PubChem BioAssay AID1063 (University of Pittsburgh Molecular Library Screening Center, 2008) come the findings set out here.

Values joined by “and” are separate entries in the source; they are usually repeats but may differ in a detail not shown here. Equal entries are not always repeated. Out of some 200,000 compounds screened, about 18,000 (9%) were called active. No stated cut-off is given here; in the data, active means inhibition above about 50%; inactive means the rest. The entries come from a sample that favours actives as a whole. Some structures have more than one record in an assay (separate samples or runs), and their calls can disagree.

The nature of this test: antileishmanial activity against promastigotes – primary screen (AID 1063).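 Further: promastigotes grown with compound for 44 hours at 28 °C.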 Conditions: Leishmania major promastigotes, resazurin fluorescence viability; at 10 µM; stronger effect = higher value.
With `COc1ccc(NS(=O)(=O)c2ccc(NC(C)=O)cc2)cc1OC`, the inhibition is -3.17% (inactive).

Take `COc1ccc(-c2nn(-c3ccccc3)cc2/C=C\C(=O)N2CCOCC2)cc1[N+](=O)[O-]`: the inhibition is 12.4% (inactive).

`OC(COc1ccc2c(c1)CCC2)CN1CCN(c2cccc(Cl)c2)CC1` (stereo unspecified): the inhibition is 98.7% (active).

As for `c1ccc2c(c1)OCC(CNc1ncnc3nc[nH]c13)O2` (stereo unspecified), the inhibition is -3.1% (inactive).

With `Cc1nn(-c2ccc([N+](=O)[O-])cc2)c(N)c1-c1ccccc1`, the inhibition is -4.1% (inactive).

As to `CCc1ccccc1N(CC(=O)NCCSCc1ccco1)S(C)(=O)=O`, the inhibition was -4.33% (inactive).

With `O=C(CCNS(=O)(=O)c1ccc(Br)s1)NCc1ccccc1Cl`, the inhibition is 15.3% (inactive).

Regarding `CCn1c(-c2ccncc2)n[nH]c1=S`, the inhibition was -0.2% (inactive).

On to `Cc1cccc(N(C(=O)c2ccc(CN3CCOCC3)o2)C(C(=O)NC2CCCCC2)c2ccc(F)cc2)c1` (stereo unspecified), for which the inhibition is -5.01% (inactive).

`COc1cccc2c(N/N=C/c3ccco3)cc(C)nc12`: the inhibition is 2.22% (inactive).

With `O=C(Nc1ccccc1F)c1ccccc1-c1ccccc1`, the inhibition is -3.5% (inactive).

As for `Cn1nnnc1SCC(=O)Nc1nc2ccccc2s1`, the inhibition is -3.39% (inactive).

As for `CCCOc1ccc(C(=O)C(CCC(CNCC)C(=O)c2ccc(OCCC)cc2)CNCC)cc1` (stereo unspecified), the inhibition is 100% (active).

As for `NC(=O)C[n+]1cccc(C(N)=O)c1`, the inhibition was -3% (inactive).

With `Cc1nn(-c2ccccc2)c(C)c1/C=N/NC(=O)CSc1nc2ccccc2c(=O)n1-c1ccccc1`, the inhibition was 14.7% (inactive).

`CC(=O)C1=C(O)C(=O)N(c2cccnc2)C1c1ccc([N+](=O)[O-])cc1` (stereo unspecified): the inhibition was -4.89% (inactive).

`CC(C)C(=O)OCC(=O)Nc1ccc2c(c1)CCC2`: the inhibition was -3.35% (inactive).

On to `C=CCOc1c(CNn2cn[nH]c2=S)cccc1OC`, for which the inhibition is 25.5% (inactive).

As for `Cc1ccc(Cl)cc1NC(=O)c1ccccn1`, the inhibition was -2.2% (inactive).

As to `COCCn1c(Cc2cccn2C)nnc1SCC(=O)Nc1nccs1`, the inhibition was 1.7% (inactive).

On to `COC(=O)CSc1ccc2nnc(CCNS(=O)(=O)c3ccc(C)cc3)n2n1`, for which the inhibition was 2.97% (inactive).

With `Cc1cc(N/N=C/c2ccccc2F)c2ccccc2n1`, the inhibition is 12.3% (inactive).

As to `COc1ccc(CCN=C2SCC(=O)N2Cc2ccccc2)cc1OC`, the inhibition is 20.8% (inactive).

As for `CCC(=O)c1ccc(OCC(O)CN2CC(C)OC(C)C2)cc1` (stereo unspecified), the inhibition is 87.5% (active).

On to `CSCCC(Nc1ccc(S(=O)(=O)N2CCOCC2)cc1[N+](=O)[O-])C(=O)OCC(=O)N(C(C)C)C(C)C` (stereo unspecified), for which the inhibition was 6.07% (inactive).

`CCOC(=O)C1=C(CN2CCCCCC2)NC(=O)NC1c1cccc([N+](=O)[O-])c1` (stereo unspecified): the inhibition was 10.7% (inactive).

`O=C(Nc1nnc(C2COc3ccccc3O2)o1)c1ccc(F)cc1` (stereo unspecified): the inhibition is 84.8% (active).

Regarding `CS/C(=C\[N+](=O)[O-])Nc1ccc(C)cc1`, the inhibition is -1.56% (inactive).

Turning to `C=CCn1cc(C(=O)NCc2ccc(Cl)cc2)c(=O)c2cc(S(=O)(=O)N(CC)CC)ccc21`, the inhibition was 13.9% (inactive).

Take `Cc1nn(C)c(Oc2ccccc2)c1CCNS(=O)(=O)c1ccc(F)cc1`: the inhibition was 97.5% (active).

Take `CCCC1NC(=S)NC(C)=C1C(C)=O` (stereo unspecified): the inhibition was -12.4% (inactive).

For the molecule `COC(=O)Cc1ccc(NC(=S)NCc2ccco2)cc1`, the inhibition is -3.07% (inactive).

With `Cc1ccccc1NC(=O)c1ccccc1`, the inhibition is -0.75% (inactive).

As for `O=C(Nc1ccncc1)c1cc(-c2ccccn2)nc2ccc(Br)cc12`, the inhibition is 2.98% (inactive).

`O=C(Cc1ccc(Cl)cc1)NCc1nc(-c2ccccc2)no1`: the inhibition was -1.26% (inactive).

Regarding `O=C(c1ccc(C(F)(F)F)cc1)C1CCCN(C(=O)c2csnn2)C1` (stereo unspecified), the inhibition was -5.59% (inactive).

In the case of `COc1cc(CNC2CCCC2)c(Br)cc1OCc1ccccc1`, the inhibition is 35.4% (inactive).

On to `O=C(/C=C/c1c(F)cccc1Cl)Nc1nn[nH]n1`, for which the inhibition was -6.22% (inactive).

Consider `Cc1ccc(CN(N=Nc2nonc2N)c2nonc2N)c(C)c1`, for which the inhibition is 88.8% (active).

`OCCC1CN(Cc2cccn2-c2nccs2)CCN1CCc1ccccc1` (stereo unspecified): the inhibition was 11.3% (inactive).

Consider `Cc1[nH]c2ccccc2c1-c1ccc(Cl)nn1`, for which the inhibition is -2.46% (inactive).

`O=C(NCCCN1CCOCC1)c1ccccc1NS(=O)(=O)c1ccc(Br)cc1`: the inhibition is -7.24% (inactive).

Turning to `FC(F)(F)c1cccc(Cc2noc(CN3CCC(N4CCCCC4)CC3)n2)c1`, the inhibition was 82.7% (active).

With `Cc1ccc2[nH]c(=O)c(CN3CCCCC3)c(-c3ccccc3)c2c1`, the inhibition is 6.53% (inactive).

As to `COc1ccc(CCN(C)C(=O)C2CCCN(Cc3ccc(OC)c(OC)c3)C2)cc1OC` (stereo unspecified), the inhibition was -6.68% (inactive) and 55.5% (active).

For the molecule `CC(=O)N1CCN(c2cccc(C)c2C)CC1`, the inhibition is -2.3% (inactive).

`Fc1ccc2nc(Nc3nc4c(s3)CCCC4)sc2c1`: the inhibition was 77.9% (active).

For the molecule `CC(=O)C1C(c2ccc(Cl)cc2)NC(=O)NC1(O)C(F)(F)F` (stereo unspecified), the inhibition was -4.84% (inactive).

Regarding `S=c1[nH]nc(-c2cccnc2)n1/N=C/C(Cl)=C\c1ccccc1`, the inhibition is 86% (active).

On to `Cc1cc(C)cc(NC(=S)NCCc2c[nH]c3ccccc23)c1`, for which the inhibition was 10.6% (inactive).

As to `COCCN(CCOC)S(=O)(=O)c1ccc(/C(O)=C(\C#N)c2nc3ccccc3[nH]2)cc1`, the inhibition is 1.17% (inactive).

Consider `NC(N)=N/N=C/c1ccc(OCc2ccc(Cl)cc2Cl)cc1`, for which the inhibition was 101% (active).

As to `O=C1CS(=O)CN1c1ccc(Oc2ccccc2)cc1` (stereo unspecified), the inhibition is -2.75% (inactive).

Take `O=C(Cc1ccc([N+](=O)[O-])cc1)N/N=C/c1ccco1`: the inhibition was 2.95% (inactive).

Consider `CC(=O)Nc1ccc(S(=O)(=O)N2CCSCC2)cc1`, for which the inhibition is 0.03% (inactive).

On to `CC(C)CC(=O)NC(=S)Nc1ccc(F)cc1F`, for which the inhibition is -0.93% (inactive).

Consider `Cc1cccc(NC(=S)NCCN(C2CCCCC2)C2CCCC2)c1`, for which the inhibition was 37.4% (inactive).

Take `CSc1ncccc1C(=O)Nc1nc2ccc(F)cc2s1`: the inhibition was 28.5% (inactive).

For `Cc1oc2c(c1C(=O)N1CCOCC1)C(=O)c1ccccc1C2=O`, the inhibition was 99.7% (active).

For the molecule `CCNC(=O)CC1C(=O)N(c2ccc(F)cc2)C(=O)N1Cc1cccs1` (stereo unspecified), the inhibition is -6.2% (inactive).

Regarding `COc1ccccc1-c1nnc(NC(=O)c2cccc(N3C(=O)CCC3=O)c2)o1`, the inhibition is -4.87% (inactive).

As usually defined, the inhibition is the relative decrease from the control value, in per cent.
